Results from paper PMC11006913.

Tests used:
Test in all cases: PBM; 200 nM protein, PBS
Conditions in all cases: dsDNA, one strand shown
[1] = biological target: HESX1 (Homo sapiens, UniProt Q9UBX0 95-180, R165K)
[2] = biological target: SHOX (Homo sapiens, UniProt O15266 103-189)
[3] = biological target: HESX1 (Homo sapiens, UniProt Q9UBX0 95-180)
[4] = biological target: SHOX (Homo sapiens, UniProt O15266 103-189, R173C)
[5] = biological target: HESX1 (Homo sapiens, UniProt Q9UBX0 95-180, R109Q)
Sequence of HESX1 (Homo sapiens, UniProt Q9UBX0 95-180, R109Q) (Q9UBX0 95-180 R109Q): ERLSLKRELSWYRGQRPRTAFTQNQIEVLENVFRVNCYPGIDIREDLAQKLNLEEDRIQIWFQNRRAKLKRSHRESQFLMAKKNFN

[6] = biological target: HESX1 (Homo sapiens, UniProt Q9UBX0 95-180, P111T)
Sequence of HESX1 (Homo sapiens, UniProt Q9UBX0 95-180, P111T) (Q9UBX0 95-180 P111T): as the sequence (Q9UBX0 95-180 R109Q) above, with Q15R, P17T counted along it

[7] = biological target: HESX1 (Homo sapiens, UniProt Q9UBX0 95-180, F115L)
Sequence of HESX1 (Homo sapiens, UniProt Q9UBX0 95-180, F115L) (Q9UBX0 95-180 F115L): as the sequence (Q9UBX0 95-180 R109Q) above, with Q15R, F21L counted along it

[8] = biological target: ALX4 (Homo sapiens, UniProt Q9H161 200-286)
Sequence of ALX4 (Homo sapiens, UniProt Q9H161 200-286) (Q9H161 200-286): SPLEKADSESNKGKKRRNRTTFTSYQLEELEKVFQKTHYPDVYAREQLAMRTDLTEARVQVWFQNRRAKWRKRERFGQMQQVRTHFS

[9] = biological target: ALX4 (Homo sapiens, UniProt Q9H161 200-286, Q225E)
Sequence of ALX4 (Homo sapiens, UniProt Q9H161 200-286, Q225E) (Q9H161 200-286 Q225E): as the sequence (Q9H161 200-286) above, with Q26E counted along it

[10] = biological target: ALX1 (Homo sapiens, UniProt Q15699 118-204, L144V)
Sequence of ALX1 (Homo sapiens, UniProt Q15699 118-204, L144V) (Q15699 118-204 L144V): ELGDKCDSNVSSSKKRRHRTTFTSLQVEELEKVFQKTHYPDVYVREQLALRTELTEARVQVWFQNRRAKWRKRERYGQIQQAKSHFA

[11] = biological target: ALX3 (Homo sapiens, UniProt O95076 139-225, N203Q)
Sequence of ALX3 (Homo sapiens, UniProt O95076 139-225, N203Q) (O95076 139-225 N203Q): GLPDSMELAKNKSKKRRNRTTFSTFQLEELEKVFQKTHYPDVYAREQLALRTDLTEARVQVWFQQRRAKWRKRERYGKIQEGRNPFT

[12] = biological target: ALX1 (Homo sapiens, UniProt Q15699 118-204, L144R)
Sequence of ALX1 (Homo sapiens, UniProt Q15699 118-204, L144R) (Q15699 118-204 L144R): as the sequence (Q15699 118-204 L144V) above, with V27R counted along it

[13] = biological target: ALX3 (Homo sapiens, UniProt O95076 139-225)
Sequence of ALX3 (Homo sapiens, UniProt O95076 139-225) (O95076 139-225): as the sequence (O95076 139-225 N203Q) above, with Q65N counted along it

[14] = biological target: PROP1 (Homo sapiens, UniProt O75360 56-141)
Sequence of PROP1 (Homo sapiens, UniProt O75360 56-141) (O75360 56-141): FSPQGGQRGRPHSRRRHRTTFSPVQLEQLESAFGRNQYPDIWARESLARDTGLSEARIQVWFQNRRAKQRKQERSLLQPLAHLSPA

[15] = biological target: PROP1 (Homo sapiens, UniProt O75360 56-141, R99H)
Sequence of PROP1 (Homo sapiens, UniProt O75360 56-141, R99H) (O75360 56-141 R99H): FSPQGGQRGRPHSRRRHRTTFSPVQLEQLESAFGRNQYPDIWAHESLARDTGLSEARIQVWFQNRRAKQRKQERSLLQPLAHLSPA

[16] = biological target: ALX3 (Homo sapiens, UniProt O95076 139-225, L168Q)
Sequence of ALX3 (Homo sapiens, UniProt O95076 139-225, L168Q) (O95076 139-225 L168Q): as the sequence (O95076 139-225 N203Q) above, with L30Q, Q65N counted along it

[17] = biological target: ALX3 (Homo sapiens, UniProt O95076 139-225, L168V)
Sequence of ALX3 (Homo sapiens, UniProt O95076 139-225, L168V) (O95076 139-225 L168V): as the sequence (O95076 139-225 N203Q) above, with L30V, Q65N counted along it

[18] = biological target: PROP1 (Homo sapiens, UniProt O75360 56-141, F88S)
Sequence of PROP1 (Homo sapiens, UniProt O75360 56-141, F88S) (O75360 56-141 F88S): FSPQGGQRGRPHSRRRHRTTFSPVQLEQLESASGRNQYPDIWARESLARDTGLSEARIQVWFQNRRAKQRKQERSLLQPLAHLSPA

[19] = biological target: ALX1 (Homo sapiens, UniProt Q15699 118-204)
Sequence of ALX1 (Homo sapiens, UniProt Q15699 118-204) (Q15699 118-204): as the sequence (Q15699 118-204 L144V) above, with V27L counted along it

[20] = biological target: ALX3 (Homo sapiens, UniProt O95076 139-225, N203S)
Sequence of ALX3 (Homo sapiens, UniProt O95076 139-225, N203S) (O95076 139-225 N203S): as the sequence (O95076 139-225 N203Q) above, with Q65S counted along it

Sequence of HESX1 (Homo sapiens, UniProt Q9UBX0 95-180) (Q9UBX0 95-180): as the sequence (Q9UBX0 95-180 R109Q) above, with Q15R counted along it
Sequence of SHOX (Homo sapiens, UniProt O15266 103-189, R173C) (O15266 103-189 R173C): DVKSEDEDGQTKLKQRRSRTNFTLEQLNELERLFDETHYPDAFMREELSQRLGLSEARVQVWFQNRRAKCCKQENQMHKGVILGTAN
Sequence of SHOX (Homo sapiens, UniProt O15266 103-189) (O15266 103-189): as the sequence (O15266 103-189 R173C) above, with C71R counted along it
Sequence of HESX1 (Homo sapiens, UniProt Q9UBX0 95-180, R165K) (Q9UBX0 95-180 R165K): as the sequence (Q9UBX0 95-180 R109Q) above, with Q15R, R71K counted along it

Sequence | binding signal [1] | binding signal [2] | binding signal [3] | binding signal [4] | binding signal [5] | binding signal [6] | binding signal [7] | binding signal [8] | binding signal [9] | binding signal [10] | binding signal [11] | binding signal [12] | binding signal [13] | binding signal [14] | binding signal [15] | binding signal [16] | binding signal [17] | binding signal [18] | binding signal [19] | binding signal [20]
AGGGACCG | 6.62 upbm affinity estimate (log intensity, higher = more binding, comparable within an allelic series) | 7.23 upbm affinity estimate (log intensity, higher = more binding, comparable within an allelic series) | 6.41 upbm affinity estimate (log intensity, higher = more binding, comparable within an allelic series) | 7.13 upbm affinity estimate (log intensity, higher = more binding, comparable within an allelic series) | 6.42 upbm affinity estimate (log intensity, higher = more binding, comparable within an allelic series) | 6.58 upbm affinity estimate (log intensity, higher = more binding, comparable within an allelic series) | 6.26 upbm affinity estimate (log intensity, higher = more binding, comparable within an allelic series) | – | – | – | – | – | – | – | – | – | – | – | – | –
AACTAATT | 11.5 upbm affinity estimate (log intensity, higher = more binding, comparable within an allelic series) | 11.5 upbm affinity estimate (log intensity, higher = more binding, comparable within an allelic series) | 11.5 upbm affinity estimate (log intensity, higher = more binding, comparable within an allelic series) | 9.12 upbm affinity estimate (log intensity, higher = more binding, comparable within an allelic series) | 8.89 upbm affinity estimate (log intensity, higher = more binding, comparable within an allelic series) | 10.3 upbm affinity estimate (log intensity, higher = more binding, comparable within an allelic series) | 7.81 upbm affinity estimate (log intensity, higher = more binding, comparable within an allelic series) | 13.7 upbm affinity estimate (log intensity, higher = more binding, comparable within an allelic series) | 12.7 upbm affinity estimate (log intensity, higher = more binding, comparable within an allelic series) | 11.5 upbm affinity estimate (log intensity, higher = more binding, comparable within an allelic series) | 8.44 upbm affinity estimate (log intensity, higher = more binding, comparable within an allelic series) | 11.2 upbm affinity estimate (log intensity, higher = more binding, comparable within an allelic series) | 12.4 upbm affinity estimate (log intensity, higher = more binding, comparable within an allelic series) | 11.2 upbm affinity estimate (log intensity, higher = more binding, comparable within an allelic series) | 11.1 upbm affinity estimate (log intensity, higher = more binding, comparable within an allelic series) | 10.3 upbm affinity estimate (log intensity, higher = more binding, comparable within an allelic series) | 9.88 upbm affinity estimate (log intensity, higher = more binding, comparable within an allelic series) | 7.84 upbm affinity estimate (log intensity, higher = more binding, comparable within an allelic series) | 12.3 upbm affinity estimate (log intensity, higher = more binding, comparable within an allelic series) | 8.58 upbm affinity estimate (log intensity, higher = more binding, comparable within an allelic series)
AATTAAGT | 11.6 upbm affinity estimate (log intensity, higher = more binding, comparable within an allelic series) | 11.8 upbm affinity estimate (log intensity, higher = more binding, comparable within an allelic series) | 11.6 upbm affinity estimate (log intensity, higher = more binding, comparable within an allelic series) | 9.31 upbm affinity estimate (log intensity, higher = more binding, comparable within an allelic series) | 8.53 upbm affinity estimate (log intensity, higher = more binding, comparable within an allelic series) | 10.3 upbm affinity estimate (log intensity, higher = more binding, comparable within an allelic series) | 7.65 upbm affinity estimate (log intensity, higher = more binding, comparable within an allelic series) | 13.9 upbm affinity estimate (log intensity, higher = more binding, comparable within an allelic series) | 13 upbm affinity estimate (log intensity, higher = more binding, comparable within an allelic series) | 11.7 upbm affinity estimate (log intensity, higher = more binding, comparable within an allelic series) | 8.5 upbm affinity estimate (log intensity, higher = more binding, comparable within an allelic series) | 11.4 upbm affinity estimate (log intensity, higher = more binding, comparable within an allelic series) | 12.5 upbm affinity estimate (log intensity, higher = more binding, comparable within an allelic series) | 11.3 upbm affinity estimate (log intensity, higher = more binding, comparable within an allelic series) | 11.2 upbm affinity estimate (log intensity, higher = more binding, comparable within an allelic series) | 10.5 upbm affinity estimate (log intensity, higher = more binding, comparable within an allelic series) | 10 upbm affinity estimate (log intensity, higher = more binding, comparable within an allelic series) | 7.71 upbm affinity estimate (log intensity, higher = more binding, comparable within an allelic series) | 12.3 upbm affinity estimate (log intensity, higher = more binding, comparable within an allelic series) | 8.69 upbm affinity estimate (log intensity, higher = more binding, comparable within an allelic series)
AATTAAAT | 11.5 upbm affinity estimate (log intensity, higher = more binding, comparable within an allelic series) | 11.5 upbm affinity estimate (log intensity, higher = more binding, comparable within an allelic series) | 11.6 upbm affinity estimate (log intensity, higher = more binding, comparable within an allelic series) | 9.35 upbm affinity estimate (log intensity, higher = more binding, comparable within an allelic series) | 8.88 upbm affinity estimate (log intensity, higher = more binding, comparable within an allelic series) | 10.3 upbm affinity estimate (log intensity, higher = more binding, comparable within an allelic series) | 7.97 upbm affinity estimate (log intensity, higher = more binding, comparable within an allelic series) | 13.9 upbm affinity estimate (log intensity, higher = more binding, comparable within an allelic series) | 13.1 upbm affinity estimate (log intensity, higher = more binding, comparable within an allelic series) | 11.5 upbm affinity estimate (log intensity, higher = more binding, comparable within an allelic series) | 8.52 upbm affinity estimate (log intensity, higher = more binding, comparable within an allelic series) | 11.3 upbm affinity estimate (log intensity, higher = more binding, comparable within an allelic series) | 12.5 upbm affinity estimate (log intensity, higher = more binding, comparable within an allelic series) | 11.6 upbm affinity estimate (log intensity, higher = more binding, comparable within an allelic series) | 11.4 upbm affinity estimate (log intensity, higher = more binding, comparable within an allelic series) | 10.5 upbm affinity estimate (log intensity, higher = more binding, comparable within an allelic series) | 10.2 upbm affinity estimate (log intensity, higher = more binding, comparable within an allelic series) | 7.81 upbm affinity estimate (log intensity, higher = more binding, comparable within an allelic series) | 12.2 upbm affinity estimate (log intensity, higher = more binding, comparable within an allelic series) | 8.68 upbm affinity estimate (log intensity, higher = more binding, comparable within an allelic series)
CCAATTAC | 12.8 upbm affinity estimate (log intensity, higher = more binding, comparable within an allelic series) | 12.2 upbm affinity estimate (log intensity, higher = more binding, comparable within an allelic series) | 12.9 upbm affinity estimate (log intensity, higher = more binding, comparable within an allelic series) | 9.4 upbm affinity estimate (log intensity, higher = more binding, comparable within an allelic series) | 9.36 upbm affinity estimate (log intensity, higher = more binding, comparable within an allelic series) | 11.3 upbm affinity estimate (log intensity, higher = more binding, comparable within an allelic series) | 7.75 upbm affinity estimate (log intensity, higher = more binding, comparable within an allelic series) | 13.8 upbm affinity estimate (log intensity, higher = more binding, comparable within an allelic series) | 13.1 upbm affinity estimate (log intensity, higher = more binding, comparable within an allelic series) | 11.8 upbm affinity estimate (log intensity, higher = more binding, comparable within an allelic series) | 8.39 upbm affinity estimate (log intensity, higher = more binding, comparable within an allelic series) | 11.4 upbm affinity estimate (log intensity, higher = more binding, comparable within an allelic series) | 12.5 upbm affinity estimate (log intensity, higher = more binding, comparable within an allelic series) | 11.5 upbm affinity estimate (log intensity, higher = more binding, comparable within an allelic series) | 11.7 upbm affinity estimate (log intensity, higher = more binding, comparable within an allelic series) | 10.6 upbm affinity estimate (log intensity, higher = more binding, comparable within an allelic series) | 9.97 upbm affinity estimate (log intensity, higher = more binding, comparable within an allelic series) | 7.57 upbm affinity estimate (log intensity, higher = more binding, comparable within an allelic series) | 12.5 upbm affinity estimate (log intensity, higher = more binding, comparable within an allelic series) | 8.51 upbm affinity estimate (log intensity, higher = more binding, comparable within an allelic series)
CAATTAGA | 12.3 upbm affinity estimate (log intensity, higher = more binding, comparable within an allelic series) | 11.9 upbm affinity estimate (log intensity, higher = more binding, comparable within an allelic series) | 12.5 upbm affinity estimate (log intensity, higher = more binding, comparable within an allelic series) | 9.38 upbm affinity estimate (log intensity, higher = more binding, comparable within an allelic series) | 8.75 upbm affinity estimate (log intensity, higher = more binding, comparable within an allelic series) | 10.9 upbm affinity estimate (log intensity, higher = more binding, comparable within an allelic series) | 7.65 upbm affinity estimate (log intensity, higher = more binding, comparable within an allelic series) | 13.8 upbm affinity estimate (log intensity, higher = more binding, comparable within an allelic series) | 12.8 upbm affinity estimate (log intensity, higher = more binding, comparable within an allelic series) | 11.4 upbm affinity estimate (log intensity, higher = more binding, comparable within an allelic series) | 8.27 upbm affinity estimate (log intensity, higher = more binding, comparable within an allelic series) | 11.1 upbm affinity estimate (log intensity, higher = more binding, comparable within an allelic series) | 12.4 upbm affinity estimate (log intensity, higher = more binding, comparable within an allelic series) | 11.4 upbm affinity estimate (log intensity, higher = more binding, comparable within an allelic series) | 11.4 upbm affinity estimate (log intensity, higher = more binding, comparable within an allelic series) | 10.4 upbm affinity estimate (log intensity, higher = more binding, comparable within an allelic series) | 9.72 upbm affinity estimate (log intensity, higher = more binding, comparable within an allelic series) | 7.51 upbm affinity estimate (log intensity, higher = more binding, comparable within an allelic series) | 12.2 upbm affinity estimate (log intensity, higher = more binding, comparable within an allelic series) | 8.34 upbm affinity estimate (log intensity, higher = more binding, comparable within an allelic series)
AATTAAGC | 11.5 upbm affinity estimate (log intensity, higher = more binding, comparable within an allelic series) | 11.9 upbm affinity estimate (log intensity, higher = more binding, comparable within an allelic series) | 11.6 upbm affinity estimate (log intensity, higher = more binding, comparable within an allelic series) | 9.54 upbm affinity estimate (log intensity, higher = more binding, comparable within an allelic series) | 9.03 upbm affinity estimate (log intensity, higher = more binding, comparable within an allelic series) | 10.5 upbm affinity estimate (log intensity, higher = more binding, comparable within an allelic series) | 7.7 upbm affinity estimate (log intensity, higher = more binding, comparable within an allelic series) | 13.7 upbm affinity estimate (log intensity, higher = more binding, comparable within an allelic series) | 12.9 upbm affinity estimate (log intensity, higher = more binding, comparable within an allelic series) | 11.6 upbm affinity estimate (log intensity, higher = more binding, comparable within an allelic series) | 8.44 upbm affinity estimate (log intensity, higher = more binding, comparable within an allelic series) | 11.2 upbm affinity estimate (log intensity, higher = more binding, comparable within an allelic series) | 12.4 upbm affinity estimate (log intensity, higher = more binding, comparable within an allelic series) | 11.2 upbm affinity estimate (log intensity, higher = more binding, comparable within an allelic series) | 11 upbm affinity estimate (log intensity, higher = more binding, comparable within an allelic series) | 10.4 upbm affinity estimate (log intensity, higher = more binding, comparable within an allelic series) | 9.92 upbm affinity estimate (log intensity, higher = more binding, comparable within an allelic series) | 7.71 upbm affinity estimate (log intensity, higher = more binding, comparable within an allelic series) | 12.2 upbm affinity estimate (log intensity, higher = more binding, comparable within an allelic series) | 8.49 upbm affinity estimate (log intensity, higher = more binding, comparable within an allelic series)
CTTGCGGC | 6.55 upbm affinity estimate (log intensity, higher = more binding, comparable within an allelic series) | 7.11 upbm affinity estimate (log intensity, higher = more binding, comparable within an allelic series) | 6.49 upbm affinity estimate (log intensity, higher = more binding, comparable within an allelic series) | 7.22 upbm affinity estimate (log intensity, higher = more binding, comparable within an allelic series) | 6.47 upbm affinity estimate (log intensity, higher = more binding, comparable within an allelic series) | 6.52 upbm affinity estimate (log intensity, higher = more binding, comparable within an allelic series) | 6.53 upbm affinity estimate (log intensity, higher = more binding, comparable within an allelic series) | – | – | – | – | – | – | – | – | – | – | – | – | –
GAGGGGGC | 6.47 upbm affinity estimate (log intensity, higher = more binding, comparable within an allelic series) | – | 6.37 upbm affinity estimate (log intensity, higher = more binding, comparable within an allelic series) | – | 6.41 upbm affinity estimate (log intensity, higher = more binding, comparable within an allelic series) | 6.44 upbm affinity estimate (log intensity, higher = more binding, comparable within an allelic series) | 6.41 upbm affinity estimate (log intensity, higher = more binding, comparable within an allelic series) | – | – | – | – | – | – | – | – | – | – | – | – | –
